Here are results for 100 compounds from PubChem BioAssay AID2501 (Southern Research Specialized Biocontainment Screening …, 2010).

The campaign covered roughly 2,200 compounds. About 1,200 (55%) were called active. So high a share suggests a set chosen from earlier hits. The list shows a part of the results. A number with no mark means an inactive call. No cut-off is given here; in the data, nearly all actives have IC50 up to about 92 µM.

The nature of this experiment: counter assay for TAg ATPase ADP read-out – biochemical, ADP-Hunter, fluorescence, counter-screen (AID 2501).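 For inhibition: 0% = enzyme with vehicle and 100% = reference inhibitor wells; higher means more inhibition.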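 Note: purified T antigen ATPase.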 To be noted: series mostly up to 100 µM; inhibition: at the top concentration.
On to `Cc1ccc(C(C(=O)NCc2ccc(F)cc2)N(CCCO)C(=O)C2COc3ccccc3O2)o1` (stereo not given), for which the “inhibition” value is -18.2%.

On to `CCOc1ccc(NC(=O)c2nnn(CC(=O)Nc3ccccc3OC)c2N)cc1`, for which the “inhibition” value is 23.9%.

Turning to `Cc1ccc(C(=O)C2CCN(CC(=O)Nc3ccc(N(C)C)cc3)CC2)cc1`, the concentration for half-maximal inhibition (IC50) was 6.37 µM (active).

On to `O=C(CNS(=O)(=O)c1cccc(Cl)c1)OCc1csc(-c2ccccc2)n1`, for which the “inhibition” value was 20.6%.

As for `CCOC(=O)C1=C(O)/C(=C\c2ccc(O)c(OCC)c2)N=C1C`, the IC50 is 9.47 µM (active).

`CC1(C)CC(=O)C=C(NCCc2ccccc2)C1`: the “inhibition” value was -19.5%.

`COc1ccccc1C(NC(C)=O)c1c(O)ccc2ccc(O)cc12` (stereo not given): the “inhibition” value is 0.8% [at 50 µM].

As for `Cc1ccc(S(=O)(=O)N2[C@@H](c3ccc(Cl)cc3)C(C(=O)O)=CC[C@H]2c2ccc(C(C)C)cc2)cc1`, the “inhibition” value is -7.5%.

Regarding `O=C(COc1ccccc1[N+](=O)[O-])N/N=C/c1ccc(O)cc1`, the IC50 was 6.73 µM (active).

In the case of `Cc1ccc(/C=N/n2c(-c3ccco3)n[nH]c2=S)cc1`, the 50% inhibitory concentration (IC50) was 16.5 µM (active).

With `CCOc1cc(N2CCOCC2)c(OCC)cc1NS(=O)(=O)c1ccc(Cl)s1`, the IC50 was 6.56 µM (active).

In the case of `C[N+]1(CCCCSc2ccc(O)cc2)CCCCC1`, the 50% inhibitory concentration (IC50) was 4.59 µM (active).

Turning to `Cc1ccc(Cn2c(=S)[nH]c3ccc(N4CCOCC4)cc3c2=O)o1`, the “inhibition” value is 9.7%.

As for `COc1ccc(NS(=O)(=O)c2ccc3c(c2)[C@H]2C=CC[C@H]2[C@@H](c2ccc(C(=O)O)cc2)N3)cc1`, the “inhibition” value is -43.8%.

For the compound `O=C(CCO)c1ccc(O)cc1`, the “inhibition” value was 9.16%.

Consider `CSC1=NS(=O)(=O)c2c(C)nn(C)c2S1`, for which the “inhibition” value is 19.3%.

As to `O=c1cc2oc3cc(O)c(O)cc3c(-c3ccccc3[N+](=O)[O-])c-2cc1O`, the IC50 is 7.23 µM (active).

Consider `COc1ccc(/C=N\NC(=O)c2ccc(=O)[nH]n2)cc1O`, for which the half-inhibitory concentration (IC50) was 3.12 µM (active).

With `CN(C)c1ccc(NC(=O)CN2CCN(CC(=O)Nc3ccc(F)cc3)CC2)cc1`, the IC50 is 9.6 µM (active).

As for `CCCOc1ccc(Cc2nn3c(=O)/c(=C/c4ccco4)sc3nc2=O)cc1`, the “inhibition” value was -9.71%.

With `COCCN=C1Sc2nc3c(C)cccc3cc2CN1Cc1ccco1`, the IC50 is 13.7 µM (active).

Turning to `Oc1ccc(N2CCN(C(=S)NCCc3ccccc3)CC2)cc1`, the concentration for half-maximal inhibition (IC50) is 3.15 µM (active).

As to `O=C(NCCO)Nc1ccc2nc(-c3ccco3)c(-c3ccco3)nc2c1`, the “inhibition” value was -158%.

Regarding `COc1cccc(NS(=O)(=O)c2ccc3c(c2)C2C=CCC2C(c2ccc(C(=O)O)cc2)N3)c1` (stereo not given), the “inhibition” value is 25.9%.

With `CC(=O)N(C1=C(Cl)C(=O)c2ccccc2C1=O)c1ccc(C(=O)O)cc1`, the “inhibition” value is 13.6% [at 50 µM].

Turning to `Cc1[nH]nc2c1C(C(C)c1ccccc1)C(C#N)=C(N)O2` (stereo not given), the “inhibition” value was -5.83%.

Consider `CCN=c1scc(C)n1/N=C/c1cc(Br)c(O)c(Br)c1`, for which the 50% inhibitory concentration (IC50) was 6.61 µM (active).

For `CCc1c(C)nc2ncnn2c1N1CCCC(C(=O)Nc2cc(F)ccc2C)C1` (stereo not given), the “inhibition” value was 8.93%.

Turning to `CN1/C(=C\C=N\NC(=O)c2ccc(O)cc2)C(C)(C)c2ccccc21`, the IC50 is 8.51 µM (active).

As for `CCN(CC)c1ccc(NC(=O)COC(=O)c2cccs2)cc1`, the IC50 is 7.51 µM (active).

Regarding `COc1cc(SC)ccc1C(=O)N1CCN(Cc2ccccc2)CC1`, the “inhibition” value was -2.78%.

For the compound `Cc1c(NC(=O)CCC2CCCCC2)cc(C(=O)N2CCOCC2)cc1[N+](=O)[O-]`, the “inhibition” value is -18.6%.

Take `CCC(=O)N1CCc2cc(S(=O)(=O)N(C)c3ccc(OC)cc3OC)ccc21`: the “inhibition” value was 22.4%.

Take `CN(C)c1ccc(Nc2cc(Cl)ncn2)cc1`: the half-inhibitory concentration (IC50) is 9.79 µM (active).

With `COc1cccc(-n2c(SCc3cc(=O)oc4cc(O)c(O)cc34)nc3ccccc3c2=O)c1`, the concentration for half-maximal inhibition (IC50) was 49.8 µM (active).

`Cc1cccc(-c2nn(-c3ccccc3)cc2C(=O)Nc2cccc(S(=O)(=O)NC3=NCCC3)c2)c1`: the “inhibition” value was 10.6%.

On to `COc1ccc2c(c1OC)C(=O)N(c1ccc(O)cc1)C2`, for which the IC50 is 2.39 µM (active).

Take `O=c1c2c3c(sc2n2c(=S)[nH]nc2n1-c1ccccc1)CCC3`: the IC50 is 18.4 µM (active).

For `CCOC(=O)CC(=O)CSc1nc(N)c(C#N)c(-c2ccc(Cl)cc2)c1C#N`, the “inhibition” value was -31.3%.

Consider `COc1ccc(NCC(O)Cn2cnc3c2c(=O)n(C)c(=O)n3C)cc1` (stereo not given), for which the half-maximal inhibitory concentration (IC50) was 6.13 µM (active).

For `c1coc(-c2nnc(-c3ccco3)nn2)c1`, the “inhibition” value was 12.1%.

With `O=c1nc2s/c(=C\c3ccco3)c(=O)n2nc1Cc1ccccc1`, the “inhibition” value is -12.8%.

Regarding `CCCCOC(=O)c1ccc(NC(=O)Nc2ccc(OC)c(OC)c2)cc1`, the “inhibition” value was 0.76%.

Take `COc1ccc2cc(-c3[nH]ncc3CN3CCCN(c4ccccc4)CC3)ccc2c1`: the “inhibition” value was 4.26%.

Take `CCOc1ccc(OCCC(=O)OCC(=O)Nc2cc(OCC)c(N3CCOCC3)cc2OCC)cc1`: the concentration for half-maximal inhibition (IC50) was 8.04 µM (active).

As to `O=C1NC(=Nc2ccc(O)cc2)S/C1=C/c1ccco1`, the concentration for half-maximal inhibition (IC50) is 5.16 µM (active).

Regarding `CN1CCN(S(=O)(=O)c2ccc(N3CCN(c4ccc(O)cc4)CC3)c([N+](=O)[O-])c2)CC1`, the 50% inhibitory concentration (IC50) is 4.03 µM (active).

With `O=C(O)CC(CCc1ccccc1)OC1OC(CO)C(O)C(O)C1O` (stereo not given), the “inhibition” value was 18.6%.

For `O=C(Nc1ccc(O)cc1)c1ccc2c(c1)C(=O)N(N1C(=O)c3ccccc3C1=O)C2=O`, the IC50 is 6.05 µM (active).

Regarding `C=CCOc1c(CNc2ccc3[nH]c(=O)[nH]c3c2)cccc1OC`, the IC50 is 3.28 µM (active).

`CCCCn1c(-c2cccc3ccccc23)nc2cc3[nH]c(=O)c(C(C)C)nc3cc21`: the “inhibition” value is -11%.

As to `CCOc1cc(/C=N/Nc2nc(C)cc(=O)[nH]2)ccc1O`, the IC50 is 2.82 µM (active).

`Cc1cc(C)c(S(=O)(=O)c2ccccc2Cl)c(Cl)n1`: the “inhibition” value is 3.15%.

Regarding `ClC(Cl)(c1nnnn1-c1ccccc1)c1nnnn1-c1ccccc1`, the “inhibition” value was -14.1%.

As to `O=C1c2ccccc2S(=O)(=O)c2cc(C(=O)N3CCC(N4CCCC4)CC3)ccc21`, the “inhibition” value is -33.2%.

On to `Oc1ccc(Nc2nc(Cl)nc(NCc3ccco3)n2)cc1`, for which the half-inhibitory concentration (IC50) is 6.71 µM (active).

Consider `CCOC(=O)c1c(NC(=O)/C=C/C(=O)O)sc(C)c1-c1ccc(C(C)(C)C)cc1`, for which the “inhibition” value was -30%.

For `C[C@]12CC[C@@H]3c4cc(O)c(O)cc4CC[C@H]3[C@@H]1CC[C@@H]2O`, the “inhibition” value is 12.5%.

Regarding `COc1cccc(-n2cnnn2)c1`, the “inhibition” value was -17.4%.

Turning to `C/C(=N/NC(N)=S)c1cc2ccc(O)cc2oc1=O`, the IC50 is 25.3 µM (active).

Turning to `CC(/C=C/c1ccc(O)cc1)=N/O`, the IC50 was 3.08 µM (active).

Regarding `Oc1c(C(c2ccco2)N2CCN(C(c3ccccc3)c3ccccc3)CC2)sc2ncnn12` (stereo not given), the “inhibition” value was -1.94%.

As for `CCn1c(C)nc2cc(C(=O)N/N=C/c3ccc(OC)c(O)c3)ccc21`, the IC50 was 3.58 µM (active).

`O=C(OCCc1ccccc1)c1cc(O)c(O)c(O)c1`: the IC50 is 29.2 µM (active).

In the case of `C=CCN1C(=O)/C(=C\C(C)=C\c2ccccc2)SC1=S`, the “inhibition” value was -42.1%.

Take `O=C(CCOc1ccccc1)N1CCN(c2ccc(O)cc2)CC1`: the IC50 is 3.56 µM (active).

Turning to `COc1cc(/C=C2\C(=N)N3N=C(S(C)(=O)=O)SC3=NC2=O)ccc1OS(=O)(=O)c1ccc(C)cc1`, the IC50 is 28.6 µM (active).

On to `CN(C)c1ccc(N/C=C/C(=O)C(F)(F)F)cc1`, for which the half-maximal inhibitory concentration (IC50) was 8.86 µM (active).

For `Cc1ccc(NC(=O)CN2C(=O)N/C(=C/c3cccn3-c3ccc(C(=O)O)cc3)C2=O)cc1`, the “inhibition” value is 2.27%.

With `COc1ccc(NC(=S)N/N=C/c2ccc(F)c(F)c2)cc1`, the 50% inhibitory concentration (IC50) is 23.4 µM (active).

On to `CC(=O)O[C@H]1C[C@@]2(C)[C@@H](C[C@@H](O)[C@H]3[C@@]4(C)CC[C@@H](O)[C@@H](C)[C@@H]4CC[C@@]32C)/C1=C(\CCC=C(C)C)C(=O)O`, for which the “inhibition” value is -1.81%.

As for `COc1ccc(CCNC(=O)CSc2nncs2)cc1`, the “inhibition” value is -4.58%.

Consider `COc1cc(/C=N/NC(=O)CCc2c(C)n[nH]c2C)ccc1O`, for which the half-maximal inhibitory concentration (IC50) is 4.69 µM (active).

For `COc1cc(OC)c(C2CC(=O)N3CN(C)CSC3=C2C#N)cc1OC` (stereo not given), the concentration for half-maximal inhibition (IC50) is 83.4 µM (active).

Turning to `C/C(CC(=O)Nc1ccc(N(C)C)cc1)=N\NC(=O)c1ccncc1`, the IC50 was 7.2 µM (active).

For `O=C1CCCC(O)=C1C=Nc1ccc(O)cc1`, the concentration for half-maximal inhibition (IC50) was 4.6 µM (active).

In the case of `C#CCOCCOCCOCCNc1nc(N2CCN(C(=O)CCCCCCCCCCNC(=O)[C@H](CCCCN)n3cc(C[C@@H](C)CC)nn3)CC2)nc(N2CCN(C(=O)CCCCCCCCCCNC(=O)[C@H](CCCCN)n3cc(C[C@@H](C)CC)nn3)CC2)n1`, the “inhibition” value was 0.98%.

For the compound `CCn1c(SCC(=O)c2ccc(O)c(O)c2)nnc1-c1ccc(C)cc1`, the IC50 is 6.52 µM (active).

As for `Cc1cc(C(F)(F)F)nc2c(Cl)c(C(C)(C)C)nn12`, the “inhibition” value was -28.7%.

`O=C(NC(=S)N1CCN(c2ccc(O)cc2)CC1)c1cccs1`: the IC50 was 5.56 µM (active).

Turning to `COc1ccc(N2C(=O)/C(=C\c3ccco3)N=C2SCC(=O)NC(C)C)cc1Cl`, the “inhibition” value is -21.3%.

As for `COc1cc(/C=N/N2C(=O)CSC2=S)cc(Br)c1O`, the 50% inhibitory concentration (IC50) is 13.3 µM (active).

As to `COc1ccc2c(c1)C(=O)Cc1ccccc1O2`, the “inhibition” value was -33.9%.

`O=C(/C=C/c1ccc2ccccc2n1)N1CCN(S(=O)(=O)c2ccccc2F)CC1`: the “inhibition” value was 12%.

Turning to `O=C1NC(=S)CN1c1ccccc1`, the “inhibition” value is 11.1%.

Consider `Oc1ccc(/C=N/Nc2nccnc2Cl)c(O)c1`, for which the concentration for half-maximal inhibition (IC50) is 11.8 µM (active).

Take `COc1cccc(NC(=S)Nc2ccc(O)cc2)c1`: the concentration for half-maximal inhibition (IC50) is 1.13 µM (active).

As for `CN1CC(C(=O)O)Cc2c1ccc1ccccc21` (stereo not given), the IC50 was 8.64 µM (active).

Consider `C/C(=N/NC(=O)c1cc(O)c(O)c(O)c1)c1ccc([N+](=O)[O-])cc1`, for which the “inhibition” value is 25.1%.

As for `Cc1cc(C)nc(Nc2ccc(O)cc2)n1`, the IC50 was 3.35 µM (active).

On to `Cc1cccc(C)c1NC(=S)Nc1ccccc1C(=O)NCc1ccco1`, for which the “inhibition” value is 8.4%.

As for `COc1ccc(NC2CCCN(C(=O)c3ccc(OC)cc3OC)C2)cc1` (stereo not given), the half-inhibitory concentration (IC50) was 3.38 µM (active).

In the case of `COc1ccc(-n2c(=O)c3c4c(sc3n3c(=S)[nH]nc23)CCC4)cc1`, the IC50 is 12 µM (active).

Turning to `Cc1nn(-c2ccc(Cl)cc2)c2[nH]c(=O)c(CNCc3ccc4c(c3)OCO4)cc12`, the “inhibition” value was -5.68%.

For the compound `Cc1cc(C)c2c(=O)n(CC(=O)NCCCN3CCN(c4ccccc4F)CC3)sc2n1`, the “inhibition” value is 8.21%.

Take `C=CCn1c(-c2ccc3ncccc3c2)n[nH]c1=S`: the “inhibition” value is 22.6%.

Regarding `O=c1c2ccccc2sn1-c1cc(S(=O)(=O)N2CCOCC2)ccc1N1CCCC1`, the half-inhibitory concentration (IC50) was 12.5 µM (active).

With `CCCCN(CC)Cc1ccc(CNC(=S)Nc2ccc(C)cc2Cl)o1`, the “inhibition” value was 13.6%.

`O=C(N/N=C/c1c[nH]c2ccccc12)c1ccc(O)c(O)c1`: the 50% inhibitory concentration (IC50) is 7.17 µM (active).

As to `CCCC[C@@H]1CN=C(N)N1CCc1cc(C(F)(F)F)cc(C(F)(F)F)c1`, the “inhibition” value was 16.9%.

As a reminder, the inhibition is the drop in the measured response relative to a control, in per cent. Broadly, the IC50 is the concentration that inhibits the measured activity by half.
